# Source: PubChem (several laboratories)
# Compounds with a hit are over-represented: about 4.3% of the library has one in this group of screens.
# esBAF inh: SWI/SNF esBAF complex inhibition; mouse ES cells, Bmi1-luciferase knock-in reporter, 24 h; 100% = twice the neutral-well signal; reporter increase, % at 12.5 µM; 350,000 compounds, 2% hits; in the data active = activation above about 40%; inconclusive = no clear call, values can overlap the other calls;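 note: a rise in the Bmi1 reporter signal indicates esBAF inhibition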
# SMARCA2 activ: increases SMARCA2 function in MMTV reporter cells; MG213 cells, MMTV-luciferase reporter, dexamethasone, overnight; activation, % at 9.1 µM; 370,000 compounds, 1% hits; in the data active = activation above about 7.8%
# Wnt bcat act: activates Wnt/beta-catenin signaling in a reporter cell assay; activator, plate reader; 300,000 compounds, 1.2% hits; activation, % at 9.35 µM; in the data active = activation above about 30%, passing the limit was not always enough; inconclusive = no clear call, values can overlap the other calls
# HSF-1 act: increases HSF-1 driven luciferase reporter signal. NIH3T3-HGL HSF-1 luciferase reporter, MG132, 8 h; 100% = twice DMSO control signal. 300,000 compounds, 1.7% hits. activation, % at 9 µM;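 active = mean replicate activation of at least 50% with a set share of replicates each reaching 50%; inconclusive = only one of those two conditions met; inactive = mean below 50% and too few replicates reaching it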
# MITF TRPM1 HTS: increases MITF-driven TRPM1 promoter luciferase signal | SK-MEL-5 TRPM1-promoter luciferase, 24 h; % of positive control, neutral wells = 0 | activation, % at 12.5 µM | 300,000 compounds, 0.75% hits | AID 588334;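 active = mean activation of at least 80% with every replicate also reaching 80%; inconclusive = mean reaches 80% but some replicate falls short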
# HSF1 inh: HSF1 inhibition; NIH3T3-HGL HSE-luciferase, MG132-induced, luminescence 8 h; active compounds read low; activity change, negative = inhibition, % at 7.5 µM (by protocol); 300,000 compounds, 0.77% hits; AID 2098;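 active = more than half of replicate wells show activity change below -50%, luminescence cut by over half; inconclusive = some wells, but at most half, below -50%; inactive = no replicate well below -50%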;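 note: luciferase reports HSF-1 transcriptional activity via heat shock element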
# Numbers stand for hits; . = inactive; ? = inconclusive; / = not tested or not shown; ! = repeats disagree.
SMILES,esBAF inh,SMARCA2 activ,Wnt bcat act,HSF-1 act,MITF TRPM1 HTS,HSF1 inh
Cc1cc(NCc2ccccn2)n2ncc(-c3ccc(Cl)cc3)c2n1,/,.,?,52.5,/,.
O=C(N/N=C/c1ccncc1)c1cccs1,.,/,/,.,.,.
COc1ccc(NC2=C(Cl)C(=O)N(CCc3ccccc3)C2=O)cc1,/,.,?,59,.,.
Cc1ccc(S(=O)(=O)N(C)c2ccc(C)c([N+](=O)[O-])c2)cc1,/,.,?,70.0,.,.
CCS(=O)(=O)c1ccc2oc(=O)c(/C=C(\O)c3ccc(Cl)cc3)nc2c1,/,.,.,.,.,.
COc1ccc2c(c1)CC/C(=C\c1ccc(OC)c(Cn3cccn3)c1)C2=O,87,.,/,.,/,.
COc1cccc(-c2cc(C(=O)Nc3cc(OC)c(OC)c(OC)c3)no2)c1,.,.,/,.,.,.
Cc1c2c(nc3c(C(=O)NC4CCCC4)cnn13)CCCC2,.,.,.,.,.,.
CC(C)c1nnc(NC(=O)C2CCCCC2)s1,.,.,.,.,/,.
CCOc1ccccc1-c1nc(CN2CCCC2c2nccs2)c(C)o1 (stereo unspecified),.,.,/,/,.,/
CC(=O)c1ccc2noc(-c3ccccc3)c2c1,.,.,.,.,.,.
C[C@@H]1CCCCO[C@H](CN(C)C(=O)Nc2ccc3c(c2)OCO3)[C@H](C)CN([C@H](C)CO)C(=O)c2cc(NC(=O)c3ccncc3)ccc2O1,.,/,/,/,/,/
COc1ccc2nc3sc(C(=O)N4CCN(C)CC4)cc3cc2c1,.,.,/,.,.,.
Cc1ccc(-c2cnc3c(c2)C(=O)N([C@H](C)CO)C[C@@H](C)[C@@H](CN(C)C(=O)c2ccccc2)O3)cc1,.,/,/,/,/,/
CCOC(=O)c1c(C)[nH]c(C(=O)OCC(=O)Nc2cc(Cl)ccc2OC)c1C,.,.,/,53,.,.
COC(=O)c1ccc(OC)c(CN2CCCN(Cc3ccc(F)cc3)S2(=O)=O)c1,.,.,.,.,.,.
COc1ccc(NC(=O)c2ccc3snnc3c2)cc1,56,.,/,.,.,.
O=C(Nc1ccccc1)Nc1ccccc1,49.0,.,.,/,.,/
C[C@@H]1CCCCO[C@H](CN(C)S(=O)(=O)c2ccc(F)cc2)[C@@H](C)CN([C@@H](C)CO)C(=O)c2cc(NC(=O)Nc3ccc(C(F)(F)F)cc3)ccc2O1,.,/,/,/,/,/
COC(=O)C[C@@H]1C[C@@H]2c3cc(NS(=O)(=O)c4ccccc4)ccc3O[C@@H]2[C@H](CO)O1,.,/,/,/,/,/
COc1ccc(-c2cn3c(C)c(C(=O)NC(C)C)sc3n2)cc1,.,.,.,.,.,.
COc1ccc2nc3ccccc3nc2c1,42,.,.,.,93,.
C/C(=N\OC(=O)c1cccc(C(F)(F)F)c1)c1sc(-c2ccccc2)nc1C,77,.,/,.,?,.
O=C(Nc1ncc([N+](=O)[O-])s1)c1cccs1,.,.,42!,.,.,.
c1csc(-c2nnc(-c3ccc(N4CCOCC4)cc3)o2)c1,.,.,/,.,.,.
SMILES,esBAF inh,SMARCA2 activ,Wnt bcat act,HSF-1 act,MITF TRPM1 HTS,HSF1 inh
CCCC(=O)N1CCN(c2ccc(NC(=O)c3cccs3)cc2)CC1,.,.,.,53,.,.
COc1ccc(-c2nc3ccccc3nc2-c2ccccc2)cc1,.,.,/,.,.,.
CC(=O)c1ccc(NC(=O)c2ccc3snnc3c2)cc1,63,.,.,.,85,.
Cc1cccc(C(=O)Nc2cccc(C(=O)NC3CCCC3)c2)c1,.,.,.,.,.,.
O=C(C[C@H]1CC[C@@H]2[C@H](COC[C@@H](O)CN2C(=O)c2cnccn2)O1)NCc1ccccc1,.,/,/,/,/,/
CCS(=O)(=O)c1ccc2oc(Nc3ccccc3C)nc2c1,54.7,.,/,.,?,.
COc1ccc(S(=O)(=O)Nc2ccc3c(c2)C(=O)N([C@H](C)CO)C[C@@H](C)[C@H](CN(C)S(=O)(=O)c2ccc(OC)cc2)OCCCC[C@@H](C)O3)cc1,.,/,/,/,/,/
Cc1cc(NC(=O)CSc2nc3c(cc2C#N)CCC3)no1,.,.,33.9,84.2,.,.
C(=N\C(/N=C/c1ccco1)c1ccco1)/c1ccco1,.,.,/,81,.,.
Cc1ccc(CCN=c2c([N+](=O)[O-])nn(-c3ccccc3)n2O)cc1,/,.,.,.,.,.
COc1ccc(CCNC(=O)C2CCN(S(=O)(=O)c3ccc(C)cc3)CC2)cc1OC,.,.,62,.,.,.
CC(=NNC(=S)SCc1ccccc1)c1ccccn1,/,.,.,95,.,95
COCC(=O)Nc1ccc2c(c1)OC[C@@H](C)N(C(=O)Cc1cccnc1)C[C@@H](C)[C@H](OC)CN(C)C2=O,.,/,/,/,/,/
CCC(=O)N(C)C[C@@H]1Oc2cc(-c3cncnc3)ccc2S(=O)(=O)N([C@H](C)CO)C[C@@H]1C,.,/,/,/,/,/
O=C(CCCCCCC(=O)Nc1ccccc1)NO,.,.,245,.,.,?
O=C(Nc1nc(=O)[nH]s1)c1ccccc1,/,.,.,.,.,.
COc1cc(/C=C(\C#N)C(=O)Nc2cccc3ncccc23)ccc1O,/,/,/,62.6,/,.
Cc1ccc2cc(CN(C(=O)c3ccco3)c3ccccc3)c(=O)[nH]c2c1,54,.,/,.,.,.
Cn1cccc1/C=C1\SC(=Nc2ccc(O)cc2)NC1=O,/,.,.,.,.,.
CCCc1cc(C(=O)Nc2cccc(Cl)c2C)no1,58,.,.,.,.,.
CCNC(=O)O/N=C(\C)c1sc(-c2ccc(Cl)cc2)nc1C,43,.,.,60,/,.
COc1ccc(NS(=O)(=O)c2ccc3nc(COc4ccc5ccccc5c4)[nH]c3c2)cc1,.,.,/,.,.,-81
O=C1C2CCCN2c2ccc(S(=O)(=O)N3CCOCC3)cc2N1Cc1ccccc1F (stereo unspecified),.,/,/,.,/,.
COc1cc(/C=C/c2noc(-c3ccccc3O)n2)cc(OC)c1OC,/,.,.,.,?,.
Clc1ncccc1-c1nnn(-c2ccccc2)n1,.,.,34,.,99,.
SMILES,esBAF inh,SMARCA2 activ,Wnt bcat act,HSF-1 act,MITF TRPM1 HTS,HSF1 inh
O=C(C[C@@H]1CC[C@H](NC(=O)c2cccnc2)[C@H](CO)O1)NCc1ccc(Cl)c(Cl)c1,.,/,/,/,/,/
CC(C)c1ccc(C2NC(=O)c3ccccc3O2)cc1 (stereo unspecified),.,.,.,71.4,.,.
Oc1c(Cl)cc(Cl)cc1CNc1ccc(Br)cn1,/,.,.,.,.,.
Cc1nn(-c2nc3ccccc3s2)c(N)c1Sc1ccc(F)cc1,89,.,/,/,.,/
Cc1ccc(NC(=O)COC(=O)Cn2cnc3ccccc32)cc1S(=O)(=O)N(C)C,/,.,/,.,.,-82.6
O=C(NCCc1cccs1)C1CC(c2ccccc2[N+](=O)[O-])=NO1 (stereo unspecified),66,.,?,.,.,.
Cn1ccnc1SCc1nc2c(cnn2-c2ccccc2)c(=O)[nH]1,/,.,.,.,.,.
CCCCSc1nc2c([nH]1)c(=S)n(C)c(=O)n2C,/,.,.,/,.,/
Cc1ccc(Cn2nc(-c3ccccc3)nc2-c2ccccc2)cc1,.,.,55,.,.,.
